According to PubChem BioAssay (EPA / NIEHS):
Activity calls are given as the source filed them. Rule for the calls: active = hit-call score of the fitted dose curve at least 0.9, where 1 is the maximum; inactive = score below 0.9.

assay: CCTE_Shafer_MEA_dev_correlation_coefficient_mean: CCTE's Neural Network Formation Assay for Mean Correlation Coefficient, Shafer Lab (AID 2284093);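 for AC50: well mean pairwise spike train correlation integrated as AUC over recording days 5 to 12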
Experimental: CCTE_Shafer_MEA_dev assay is conducted using Axion Biosystems 48 well microelectrode array (MEA) plates and Maestro recording system. Each well of the MEA plate contains a grid of 16 microelectrodes embedded in the culture surface. Electrically active cells, such as neurons, can be cultured over the electrodes, and electrical activity in these cells can be recorded extracellularly. The spontaneous firing of neurons is captured from each electrode on a microsecond timescale providing both temporally and spatially precise data. […] The CCTE_Shafer_MEA_dev assay uses primary cultures of rat cortical neurons. Recordings are made on days post-plating 5, 7, 9 and 12. As these cultures mature over time, neural networks develop functional activity and form cohesive networks in which electrical activity can be highly coordinated. CCTE_Shafer_MEA_dev_correlation_coefficient_mean is 1 of 19 assay components of the CCTE_Shafer_MEA_dev assay. It measures the correlation coefficent of spikes (action potential firings) between every pair of electrodes in a well during a recording in a microelectrode array (MEA) using Axion Biosystems Maestro 768 channel amplifier with the AxIS adaptive spike detector. The pairwise correlations are averaged across active electrodes to report a well-mean value. To collapse across multiple recordings made on days post-plating 5, 7, 9 and 12, the trapezoidal area-under-the-curve of the component is calculated.Data from the assay component CCTE_Shafer_MEA_dev_correlation_coefficient_mean was analyzed into 1 assay endpoint. This assay endpoint, CCTE_Shafer_MEA_dev_correlation_coefficient_mean, was analyzed in the negative analysis fitting direction relative to DMSO as the negative control and baseline of activity. Using a type of functional reporter, gain or loss-of-signal activity can be used to understand electrical activity.
On the day prior to culture, each well was coated thoroughly with 150 uL of 0.05% polyethyleneimine (PEI, Sigma Cat P3143) in 50 mM HEPES (Sigma Cat H7523) at a pH of 8. The plate was incubated at 37C for one hour. PEI was rinsed out with 500 uL of sterile water three times. Plates were stored at 4C until the day of culture. This culture was plated at a seeding density of 1.5 x 10^5 cells/well on a 48-well MEA plate, prepared as described above. Cells were administered via a 25 uL media/laminin ([…]; Sigma Cat L2020-1MG) drop directly onto the microelectrode array, as adding the cells with the laminin results in better attachment than pre-coating with laminin. After 2 hours, an additional 475 uL of cortical media was added and the cells returned to the incubator. Exposure starts at day 0 of plating and is continued over twelve days of network development until the experiment is terminated. Cells are fed with fresh medium on DIV 5 and 9, following the recordings on those days. The entire volume of media in the well is exchanged and any vehicle or compound treatment is renewed. Complete details are found in OP-NHEERL/ISTD/SBB/TJS/2015-03-r0 (available on request, email shafer.tim@epa.gov). Measurement of the electrical activity is non-invasive, and recordings can be made from the same plate over multiple different days of the culture. In cortical neurons, this allows for the measurement of extracellular action potentials over the period during which networks form in the MEA plate.

| Compound | outcome | AC50 |
| --- | --- | --- |
| Cc1[nH]n(C)c(=O)c1C(=O)c1ccc(C(F)(F)F)cc1S(C)(=O)=O | inactive |  |
| O=C1CC2(CCCC2)CC(=O)N1CCCCN1CCN(c2ncccn2)CC1 |  | 25 µM (active) |
| c1cc2c3c(c1)ccc1cccc(c13)C2 | inactive |  |
| Brc1cc(Br)c(Oc2cc(Br)c(Br)cc2Br)cc1Br | inactive |  |
| F | inactive |  |
| [O]=[V]([OH])([OH])[OH] |  | 13.6 µM (active) |
| CN(C)CCCn1cc(C2=C(c3c[nH]c4ccccc34)C(=O)NC2=O)c2ccccc21 |  | 3.16 µM (active) [middle of 4 runs] |
| C[C@@H]1CC[C@@H](C(C)(C)O)[C@H](O)C1 | inactive |  |
| C[C@@H]1CCO[C@H]2Cn3cc(C(=O)NCc4ccc(F)cc4F)c(=O)c(O)c3C(=O)N12 |  | 1.52 µM (active) |
| CC(C)O | inactive |  |
| CC(=O)N[C@@H](CC(=O)O)C(=O)O | inactive |  |
| CC(CNC(=S)[S-])NC(=S)[S-].[Zn+2] (stereo not drawn) |  | 19.7 µM (active) |
| CC(C)c1nn(C(=O)NC(C)(C)C)c(=O)n1N | inactive |  |
| CCc1ccccc1 | inactive |  |
| BrC1CC(Br)CC(Br)CC(Br)CC(Br)CC(Br)C1 (stereo not drawn) |  | 2.92 µM (active) |
| CCCCCC=C(C)C(CC)CCO (stereo not drawn) | inactive |  |
| c1ccc2c(c1)ccc1c3ccccc3ccc21 | inactive |  |
| CCCCCC(C)(CC)C(=O)NC (stereo not drawn) | inactive |  |
